Data: PMC7862700, “An all-to-all approach to the identification of sequence-specific readers for epigenetic DNA modifications on cytosine”

Legend:
Assay in all cases: DAPPL (digital affinity profiling via proximity ligation, sequencing); 10 mM Tris-HCl pH 7.5, 50 mM NaCl, 1 mM DTT, 4% glycerol, room temperature, 30 min; GST-TFs on glutathione beads, 16-mer random dsDNA library, 0.1% formaldehyde crosslink after washing; high values mean tight binding
FEV = target: T1, FEV (Homo sapiens, UniProt Q99581 1-238); settings: protein: recombinant; tags: N-terminal GST; dsDNA, one strand shown
T1 sequence: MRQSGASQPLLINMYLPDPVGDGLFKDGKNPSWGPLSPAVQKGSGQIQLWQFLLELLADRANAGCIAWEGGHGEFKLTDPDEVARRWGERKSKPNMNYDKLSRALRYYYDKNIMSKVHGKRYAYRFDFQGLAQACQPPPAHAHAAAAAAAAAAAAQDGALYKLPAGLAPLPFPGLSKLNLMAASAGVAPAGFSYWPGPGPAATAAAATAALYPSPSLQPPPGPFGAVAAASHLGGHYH
How it was run: (§1)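 Binding signal is each hexamer's read frequency for a factor divided by its frequency in the tag-only sample. The factors were GST-fused human transcription factors from yeast, captured on glutathione beads, DNA-barcoded and pooled with that sample. Pools were incubated with 200 nmole of a random double-stranded 16-mer DNA library in Tris/NaCl/DTT/glycerol buffer at room temperature for 30 min, then washed, crosslinked with 0.1% formaldehyde, proximity-ligated with BsaI/T4 ligase (1 h, 37 °C), PCR-amplified and sequenced on an Illumina NextSeq500.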

ETV5 = ETV5 (Homo sapiens, UniProt P41161 1-510); settings: protein: recombinant; tags: N-terminal GST; dsDNA, one strand shown
How it was run: as §1

HSF1 = HSF1 (Homo sapiens, UniProt Q00613 1-529); settings: protein: recombinant; tags: N-terminal GST; chain copies: 3; dsDNA, one strand shown
How it was run: as §1

SPIC = target: T2, SPIC (Homo sapiens, UniProt Q8N5J4 1-248); settings: protein: recombinant; tags: N-terminal GST; dsDNA, one strand shown
T2 sequence: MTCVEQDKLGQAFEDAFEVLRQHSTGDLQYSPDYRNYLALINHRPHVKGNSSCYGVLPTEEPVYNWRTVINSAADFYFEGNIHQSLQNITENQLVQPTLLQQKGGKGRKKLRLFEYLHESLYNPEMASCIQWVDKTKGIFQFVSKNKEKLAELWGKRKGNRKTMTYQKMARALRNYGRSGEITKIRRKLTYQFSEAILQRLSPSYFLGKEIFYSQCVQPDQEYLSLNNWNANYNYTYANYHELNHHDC
How it was run: as §1

ELF4 = ELF4 (Homo sapiens, UniProt Q99607 1-663); settings: protein: recombinant; tags: N-terminal GST; dsDNA, one strand shown
How it was run: as §1

ELK4 = target: T3, ELK4 (Homo sapiens, UniProt P28324-2 1-405); settings: protein: recombinant; tags: N-terminal GST; dsDNA, one strand shown
T3 sequence: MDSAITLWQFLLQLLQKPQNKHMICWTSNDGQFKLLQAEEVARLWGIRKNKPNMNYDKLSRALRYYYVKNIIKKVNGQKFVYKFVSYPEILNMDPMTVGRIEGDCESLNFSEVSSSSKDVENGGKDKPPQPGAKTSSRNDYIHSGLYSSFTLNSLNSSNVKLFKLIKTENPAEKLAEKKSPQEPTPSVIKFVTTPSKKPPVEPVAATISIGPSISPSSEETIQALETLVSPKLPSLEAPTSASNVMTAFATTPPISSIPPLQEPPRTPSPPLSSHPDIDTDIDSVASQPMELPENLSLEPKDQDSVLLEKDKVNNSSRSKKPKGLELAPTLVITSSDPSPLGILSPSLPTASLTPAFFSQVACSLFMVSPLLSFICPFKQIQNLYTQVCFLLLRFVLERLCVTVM
How it was run: as §1

ETV2 = target: T4, ETV2 (Homo sapiens, UniProt O00321 1-342); settings: protein: recombinant; tags: N-terminal GST; dsDNA, one strand shown
T4 sequence: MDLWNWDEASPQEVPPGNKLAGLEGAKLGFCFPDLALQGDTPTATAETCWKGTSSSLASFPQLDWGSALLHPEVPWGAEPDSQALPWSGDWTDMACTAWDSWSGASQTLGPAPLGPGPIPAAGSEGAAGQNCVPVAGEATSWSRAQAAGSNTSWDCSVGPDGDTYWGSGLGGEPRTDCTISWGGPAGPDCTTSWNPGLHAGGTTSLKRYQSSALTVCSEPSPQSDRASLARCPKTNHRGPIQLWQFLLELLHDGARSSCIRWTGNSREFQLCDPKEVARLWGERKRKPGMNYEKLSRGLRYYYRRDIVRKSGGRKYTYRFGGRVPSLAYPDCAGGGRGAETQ
How it was run: as §1

ELF3 = target: T5, ELF3 (Homo sapiens, UniProt P78545 1-371); settings: protein: recombinant; tags: N-terminal GST; dsDNA, one strand shown
T5 sequence: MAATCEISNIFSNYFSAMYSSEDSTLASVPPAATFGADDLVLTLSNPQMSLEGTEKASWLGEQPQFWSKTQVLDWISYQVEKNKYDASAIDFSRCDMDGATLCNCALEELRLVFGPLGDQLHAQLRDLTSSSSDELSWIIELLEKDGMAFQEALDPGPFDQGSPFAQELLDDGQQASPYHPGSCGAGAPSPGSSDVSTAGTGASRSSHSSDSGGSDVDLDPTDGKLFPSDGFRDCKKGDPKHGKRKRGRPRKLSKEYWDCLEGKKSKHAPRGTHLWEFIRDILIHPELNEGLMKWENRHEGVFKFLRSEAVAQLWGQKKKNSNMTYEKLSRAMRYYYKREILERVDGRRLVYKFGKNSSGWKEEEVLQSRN
How it was run: as §1

CRX = CRX (Homo sapiens, UniProt O43186 1-299); settings: protein: recombinant; tags: N-terminal GST; dsDNA, one strand shown
How it was run: as §1

ETV1 = ETV1 (Homo sapiens, UniProt P50549 1-477); settings: protein: recombinant; tags: N-terminal GST; dsDNA, one strand shown
How it was run: as §1

ERF = target: T6, ERF (Homo sapiens, UniProt P50548 1-548); settings: protein: recombinant; tags: N-terminal GST; dsDNA, one strand shown
T6 sequence: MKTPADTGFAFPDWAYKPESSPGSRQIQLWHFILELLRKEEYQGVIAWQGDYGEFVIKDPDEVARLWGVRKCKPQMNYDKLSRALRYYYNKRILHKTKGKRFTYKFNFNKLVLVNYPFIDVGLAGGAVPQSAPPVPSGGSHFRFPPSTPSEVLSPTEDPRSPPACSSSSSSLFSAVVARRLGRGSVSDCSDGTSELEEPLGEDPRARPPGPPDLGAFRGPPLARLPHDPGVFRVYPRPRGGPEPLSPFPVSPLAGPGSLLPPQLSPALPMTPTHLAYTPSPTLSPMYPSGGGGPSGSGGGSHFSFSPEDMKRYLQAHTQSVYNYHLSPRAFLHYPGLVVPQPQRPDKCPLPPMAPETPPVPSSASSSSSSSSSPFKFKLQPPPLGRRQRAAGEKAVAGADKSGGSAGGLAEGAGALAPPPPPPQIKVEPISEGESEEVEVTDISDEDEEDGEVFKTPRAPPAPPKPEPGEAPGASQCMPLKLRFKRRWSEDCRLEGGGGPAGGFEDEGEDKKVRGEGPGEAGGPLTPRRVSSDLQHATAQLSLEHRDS
How it was run: as §1

ETV3L = target: T7, ETV3L (Homo sapiens, UniProt Q6ZN32 1-361); settings: protein: recombinant; tags: N-terminal GST; dsDNA, one strand shown
T7 sequence: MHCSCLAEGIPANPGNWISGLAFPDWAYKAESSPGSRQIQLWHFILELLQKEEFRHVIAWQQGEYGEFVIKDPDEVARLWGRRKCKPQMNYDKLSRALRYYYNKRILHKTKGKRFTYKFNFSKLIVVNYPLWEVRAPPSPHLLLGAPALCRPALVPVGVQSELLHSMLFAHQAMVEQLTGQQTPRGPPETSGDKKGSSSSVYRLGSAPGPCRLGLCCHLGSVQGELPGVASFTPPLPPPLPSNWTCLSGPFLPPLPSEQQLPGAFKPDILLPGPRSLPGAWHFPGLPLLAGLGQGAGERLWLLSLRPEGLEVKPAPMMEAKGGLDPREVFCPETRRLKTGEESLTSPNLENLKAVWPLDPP
How it was run: as §1

ETS2 = target: T8, ETS2 (Homo sapiens, UniProt P15036 1-469); settings: protein: recombinant; tags: N-terminal GST; dsDNA, one strand shown
T8 sequence: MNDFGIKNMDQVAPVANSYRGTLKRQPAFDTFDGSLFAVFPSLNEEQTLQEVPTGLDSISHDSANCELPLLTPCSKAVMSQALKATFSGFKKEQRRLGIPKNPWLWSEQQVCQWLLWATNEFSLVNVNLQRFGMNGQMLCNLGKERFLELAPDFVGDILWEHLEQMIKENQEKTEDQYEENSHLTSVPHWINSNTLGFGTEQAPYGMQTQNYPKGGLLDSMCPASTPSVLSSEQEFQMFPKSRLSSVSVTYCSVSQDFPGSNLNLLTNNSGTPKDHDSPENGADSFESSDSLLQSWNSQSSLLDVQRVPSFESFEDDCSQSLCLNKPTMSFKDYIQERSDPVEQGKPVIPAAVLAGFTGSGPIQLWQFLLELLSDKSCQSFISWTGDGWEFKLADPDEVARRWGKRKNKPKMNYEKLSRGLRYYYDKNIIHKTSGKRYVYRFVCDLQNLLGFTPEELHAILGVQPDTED
How it was run: as §1

SPDEF = target: T9, SPDEF (Homo sapiens, UniProt O95238 1-335); settings: protein: recombinant; tags: N-terminal GST; dsDNA, one strand shown
T9 sequence: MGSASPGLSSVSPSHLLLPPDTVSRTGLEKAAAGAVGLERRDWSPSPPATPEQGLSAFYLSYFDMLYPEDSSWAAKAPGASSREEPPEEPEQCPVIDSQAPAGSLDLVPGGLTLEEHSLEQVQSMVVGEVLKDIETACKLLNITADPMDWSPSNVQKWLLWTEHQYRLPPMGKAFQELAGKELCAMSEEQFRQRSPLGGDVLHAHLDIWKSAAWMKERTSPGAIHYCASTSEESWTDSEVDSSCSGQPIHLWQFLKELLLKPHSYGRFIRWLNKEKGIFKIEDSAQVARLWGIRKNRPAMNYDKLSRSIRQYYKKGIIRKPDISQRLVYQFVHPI
How it was run: as §1

ETV7 = target: T10, ETV7 (Homo sapiens, UniProt Q9Y603 1-341); settings: protein: recombinant; tags: N-terminal GST; dsDNA, one strand shown
T10 sequence: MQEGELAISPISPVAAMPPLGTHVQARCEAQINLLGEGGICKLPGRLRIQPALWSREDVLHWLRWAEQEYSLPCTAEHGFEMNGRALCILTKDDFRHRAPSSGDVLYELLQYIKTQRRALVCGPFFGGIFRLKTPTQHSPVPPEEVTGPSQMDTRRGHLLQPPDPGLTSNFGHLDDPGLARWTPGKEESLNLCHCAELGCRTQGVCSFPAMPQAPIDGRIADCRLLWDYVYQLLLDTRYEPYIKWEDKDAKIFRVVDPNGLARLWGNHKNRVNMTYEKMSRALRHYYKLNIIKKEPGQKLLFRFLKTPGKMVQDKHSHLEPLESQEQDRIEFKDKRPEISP
How it was run: as §1

ELF5 = target: T11, ELF5 (Homo sapiens, UniProt Q9UKW6-2 1-255); settings: protein: recombinant; tags: N-terminal GST; dsDNA, one strand shown
T11 sequence: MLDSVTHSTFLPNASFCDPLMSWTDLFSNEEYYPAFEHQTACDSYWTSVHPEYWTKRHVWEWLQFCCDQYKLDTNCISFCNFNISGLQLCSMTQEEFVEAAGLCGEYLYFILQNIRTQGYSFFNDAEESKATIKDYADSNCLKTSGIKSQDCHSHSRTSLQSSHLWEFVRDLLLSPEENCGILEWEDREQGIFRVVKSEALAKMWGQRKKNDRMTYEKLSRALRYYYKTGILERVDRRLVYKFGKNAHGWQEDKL
How it was run: as §1

ETV3 = target: T12, ETV3 (Homo sapiens, UniProt P41162-2 1-143); settings: protein: recombinant; tags: N-terminal GST; dsDNA, one strand shown
T12 sequence: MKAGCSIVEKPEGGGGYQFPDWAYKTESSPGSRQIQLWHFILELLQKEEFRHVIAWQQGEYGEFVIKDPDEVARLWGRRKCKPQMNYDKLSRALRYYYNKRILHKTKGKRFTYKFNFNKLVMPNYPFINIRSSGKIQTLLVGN
How it was run: as §1

ETV6 = ETV6 (Homo sapiens, UniProt P41212 1-452); settings: protein: recombinant; tags: N-terminal GST; dsDNA, one strand shown
How it was run: as §1

ETV1, sequence (P50549 whole entry): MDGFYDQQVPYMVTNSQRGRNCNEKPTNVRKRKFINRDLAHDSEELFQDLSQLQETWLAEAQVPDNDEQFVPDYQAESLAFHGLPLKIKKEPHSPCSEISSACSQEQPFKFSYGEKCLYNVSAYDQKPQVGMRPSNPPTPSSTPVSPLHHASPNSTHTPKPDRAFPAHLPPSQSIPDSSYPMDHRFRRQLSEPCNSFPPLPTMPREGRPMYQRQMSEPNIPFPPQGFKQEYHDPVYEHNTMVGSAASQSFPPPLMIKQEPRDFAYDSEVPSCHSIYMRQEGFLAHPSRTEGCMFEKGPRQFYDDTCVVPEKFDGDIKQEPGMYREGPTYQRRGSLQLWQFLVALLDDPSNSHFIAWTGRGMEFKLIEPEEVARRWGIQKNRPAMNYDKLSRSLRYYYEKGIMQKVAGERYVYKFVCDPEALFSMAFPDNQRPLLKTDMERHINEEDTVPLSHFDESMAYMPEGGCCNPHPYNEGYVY
CRX, sequence (O43186 whole entry): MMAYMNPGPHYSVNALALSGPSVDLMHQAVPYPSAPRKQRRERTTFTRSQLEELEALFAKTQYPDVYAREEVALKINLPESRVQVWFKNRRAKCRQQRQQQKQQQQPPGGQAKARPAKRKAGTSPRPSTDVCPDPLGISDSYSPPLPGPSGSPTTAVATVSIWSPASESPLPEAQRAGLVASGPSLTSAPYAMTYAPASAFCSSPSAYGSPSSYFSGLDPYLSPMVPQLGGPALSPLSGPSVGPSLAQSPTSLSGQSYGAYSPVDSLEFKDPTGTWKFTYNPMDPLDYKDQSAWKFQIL
ETV5, sequence (P41161 whole entry): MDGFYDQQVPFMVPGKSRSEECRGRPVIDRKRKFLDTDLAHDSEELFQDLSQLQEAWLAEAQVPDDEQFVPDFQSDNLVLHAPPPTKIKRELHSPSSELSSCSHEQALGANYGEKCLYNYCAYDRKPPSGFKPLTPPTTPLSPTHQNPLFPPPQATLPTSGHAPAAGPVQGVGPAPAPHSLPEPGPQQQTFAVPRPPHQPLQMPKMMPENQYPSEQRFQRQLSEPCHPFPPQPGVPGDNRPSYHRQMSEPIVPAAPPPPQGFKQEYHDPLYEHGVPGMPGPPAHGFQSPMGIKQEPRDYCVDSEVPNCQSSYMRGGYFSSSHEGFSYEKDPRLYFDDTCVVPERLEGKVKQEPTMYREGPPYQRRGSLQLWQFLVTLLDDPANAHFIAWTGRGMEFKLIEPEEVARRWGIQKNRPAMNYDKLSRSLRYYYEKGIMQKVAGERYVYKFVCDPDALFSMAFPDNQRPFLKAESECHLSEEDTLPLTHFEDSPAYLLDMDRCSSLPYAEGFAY
ETV6, sequence (P41212 whole entry): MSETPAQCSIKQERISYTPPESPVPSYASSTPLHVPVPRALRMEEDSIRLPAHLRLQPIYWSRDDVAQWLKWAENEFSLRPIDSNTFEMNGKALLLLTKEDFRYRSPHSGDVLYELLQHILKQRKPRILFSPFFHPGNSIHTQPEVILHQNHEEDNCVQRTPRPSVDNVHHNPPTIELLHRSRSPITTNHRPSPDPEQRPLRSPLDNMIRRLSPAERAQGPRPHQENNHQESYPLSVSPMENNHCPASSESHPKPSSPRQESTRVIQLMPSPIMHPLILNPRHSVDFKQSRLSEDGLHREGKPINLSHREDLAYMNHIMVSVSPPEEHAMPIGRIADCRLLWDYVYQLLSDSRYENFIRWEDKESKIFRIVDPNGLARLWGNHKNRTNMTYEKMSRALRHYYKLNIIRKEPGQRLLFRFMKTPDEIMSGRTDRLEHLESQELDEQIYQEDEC
HSF1, sequence (Q00613 whole entry): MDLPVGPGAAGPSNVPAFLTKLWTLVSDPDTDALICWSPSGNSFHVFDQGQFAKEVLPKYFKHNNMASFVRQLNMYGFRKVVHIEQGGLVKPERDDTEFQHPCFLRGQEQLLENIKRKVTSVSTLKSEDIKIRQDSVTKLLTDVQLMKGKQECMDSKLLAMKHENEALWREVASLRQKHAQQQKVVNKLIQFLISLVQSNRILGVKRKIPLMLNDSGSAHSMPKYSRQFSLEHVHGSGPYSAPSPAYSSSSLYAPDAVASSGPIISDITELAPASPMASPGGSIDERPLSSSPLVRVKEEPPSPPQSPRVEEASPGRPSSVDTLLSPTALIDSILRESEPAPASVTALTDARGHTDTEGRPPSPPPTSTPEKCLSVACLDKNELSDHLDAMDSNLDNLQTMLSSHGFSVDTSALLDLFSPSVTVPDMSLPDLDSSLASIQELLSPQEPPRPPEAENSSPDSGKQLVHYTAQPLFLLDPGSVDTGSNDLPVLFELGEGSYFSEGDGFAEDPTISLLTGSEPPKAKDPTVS
ELF4, sequence (Q99607 whole entry): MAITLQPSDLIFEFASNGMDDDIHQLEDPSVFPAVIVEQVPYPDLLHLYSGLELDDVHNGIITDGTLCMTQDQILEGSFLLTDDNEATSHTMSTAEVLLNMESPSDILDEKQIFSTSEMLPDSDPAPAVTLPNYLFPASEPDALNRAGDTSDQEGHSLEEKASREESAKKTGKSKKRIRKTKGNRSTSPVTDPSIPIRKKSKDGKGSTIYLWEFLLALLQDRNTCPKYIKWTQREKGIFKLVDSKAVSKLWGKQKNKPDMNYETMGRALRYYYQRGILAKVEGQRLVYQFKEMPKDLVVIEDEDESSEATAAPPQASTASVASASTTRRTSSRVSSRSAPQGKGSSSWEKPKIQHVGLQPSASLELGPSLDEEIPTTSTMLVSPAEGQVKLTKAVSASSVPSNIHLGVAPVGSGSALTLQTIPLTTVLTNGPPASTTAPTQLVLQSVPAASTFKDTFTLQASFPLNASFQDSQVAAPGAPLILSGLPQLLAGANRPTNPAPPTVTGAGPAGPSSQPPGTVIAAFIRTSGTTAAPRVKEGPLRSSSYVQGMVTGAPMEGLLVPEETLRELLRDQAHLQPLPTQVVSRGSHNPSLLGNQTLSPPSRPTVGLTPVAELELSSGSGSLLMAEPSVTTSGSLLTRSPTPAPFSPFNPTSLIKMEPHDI

TGCTCG
binding signal (FEV): 1.23 fold enrichment (6-mer frequency, TF over GST control) | binding signal (ETV5): 1.31 fold enrichment (6-mer frequency, TF over GST control) | binding signal (HSF1): 1.56 fold enrichment (6-mer frequency, TF over GST control) | binding signal (SPIC): 1.33 fold enrichment (6-mer frequency, TF over GST control) | binding signal (ELF4): 1.24 fold enrichment (6-mer frequency, TF over GST control) | binding signal (ELK4): 1.26 fold enrichment (6-mer frequency, TF over GST control) | binding signal (ETV2): 1.21 fold enrichment (6-mer frequency, TF over GST control) | binding signal (ELF3): 1.28 fold enrichment (6-mer frequency, TF over GST control) | binding signal (CRX): 1.17 fold enrichment (6-mer frequency, TF over GST control) | binding signal (ETV1): 1.28 fold enrichment (6-mer frequency, TF over GST control) | binding signal (ERF): 1.38 fold enrichment (6-mer frequency, TF over GST control) | binding signal (ETV3L): 1.46 fold enrichment (6-mer frequency, TF over GST control) | binding signal (ETS2): 1.29 fold enrichment (6-mer frequency, TF over GST control) | binding signal (SPDEF): 1.07 fold enrichment (6-mer frequency, TF over GST control) | binding signal (ETV7): 1.18 fold enrichment (6-mer frequency, TF over GST control) | binding signal (ELF5): 1.18 fold enrichment (6-mer frequency, TF over GST control) | binding signal (ETV3): 1.3 fold enrichment (6-mer frequency, TF over GST control) | binding signal (ETV6): 1.31 fold enrichment (6-mer frequency, TF over GST control)
